In the supplement of paper PMC3545927:
The other results are listed elsewhere or left out. The hit rate among all sequences tested is not known here.

B1: HC2231 (peptide)
chain: CAEVVTSTDVAGNASASA
B2: HC1260 (peptide)
chain: CAASSSASQLAGNASASA
B3: HC2027 (peptide)
chain: CAVVFCSMSYAGNASASA
B4: FS-1803 (peptide)
chain: CARVSKDVEDAGNASASA
B5: FS-1800 (peptide)
chain: CARVCRDLMDAGNASASA
B6: FS-2308 (peptide)
chain: CARSLRDLMEAGNASASA
B7: HC2031 (peptide)
chain: CAVVDCSMSYAGNASASA
B8: HC1049 (peptide)
chain: CAGLSTLPGNAGNASASA
B9: FS-2172 (peptide)
chain: CARQRKESETAGNASASA
B10: FS-2363 (peptide)
chain: CARQRKSVNAAGNASASA
B11: FS-3043 (peptide)
chain: CARQRRQVWKAGNASASA
B12: FS-2466 (peptide)
chain: CARTMKSVNAAGNASASA
B13: FS-2367 (peptide)
chain: CARQRRTVGQAGNASASA
B14: FS-2224 (peptide)
chain: CARQARAVPQAGNASASA
B15: FS-1915 (peptide)
chain: CARQARFSSQAGNASASA
B16: FS-2364 (peptide)
chain: CARQRRCLPQAGNASASA
B17: FS-2582 (peptide)
chain: CARQARHYHQAGNASASA
B18: HC340 (peptide)
chain: CAIAYFSMVGAGNASASA
B19: HC1333 (peptide)
chain: CAAELATRSFAGNASASA
B20: HC1327 (peptide)
chain: CAVVLTESTLAGNASASA
B21: HC1301 (peptide)
chain: CAFAQALPVWAGNASASA
B22: HC672 (peptide)
chain: CAWRLLAPITAGNASASA
B23: HC802 (peptide)
chain: CARTITTGSPAGNASASA
B24: FS-2830 (peptide)
chain: CARTKRTRRPAGNASASA
B25: FS-1870 (peptide)
chain: CARTKRQIPHAGNASASA
B26: FS-1795 (peptide)
chain: CARSVRLGGPAGNASASA
B27: HC1636 (peptide)
chain: CARTKLKLTPAGNASASA
B28: FS-2824 (peptide)
chain: CARTKRAQSPAGNASASA
B29: FS-2527 (peptide)
chain: CARTKRTPGPAGNASASA
B30: HC1230 (peptide)
chain: CAPLLREEVSAGNASASA
B31: HC1902 (peptide)
chain: CATTPCSQSWAGNASASA
B32: HC1876 (peptide)
chain: CATTGCSGSWAGNASASA
B33: FS-723 (peptide)
chain: CASPSGQKRSAGNASASA
B34: FS-480 (peptide)
chain: CAQPSRQKRSAGNASASA
B35: FS-535 (peptide)
chain: CAHFSRQKRSAGNASASA
B36: FS-670 (peptide)
chain: CAKDSRQKRSAGNASASA
B37: HC110 (peptide)
chain: CAVVCCRMSYAGNASASA
B38: HC2095 (peptide)
chain: CAVVCCSMSHAGNASASA
B39: HC831 (peptide)
chain: CAARLVVLATAGNASASA
B40: FS-2022 (peptide)
chain: CARHHRGRGGAGNASASA
B41: FS-690 (peptide)
chain: CAMASRFPRAAGNASASA
B42: FS-1063 (peptide)
chain: CARHHRFPRAAGNASASA
B43: HC1475 (peptide)
chain: CAKSKKTPMGAGNASASA

Target: furin, P09958
Sequence (P09958 whole entry): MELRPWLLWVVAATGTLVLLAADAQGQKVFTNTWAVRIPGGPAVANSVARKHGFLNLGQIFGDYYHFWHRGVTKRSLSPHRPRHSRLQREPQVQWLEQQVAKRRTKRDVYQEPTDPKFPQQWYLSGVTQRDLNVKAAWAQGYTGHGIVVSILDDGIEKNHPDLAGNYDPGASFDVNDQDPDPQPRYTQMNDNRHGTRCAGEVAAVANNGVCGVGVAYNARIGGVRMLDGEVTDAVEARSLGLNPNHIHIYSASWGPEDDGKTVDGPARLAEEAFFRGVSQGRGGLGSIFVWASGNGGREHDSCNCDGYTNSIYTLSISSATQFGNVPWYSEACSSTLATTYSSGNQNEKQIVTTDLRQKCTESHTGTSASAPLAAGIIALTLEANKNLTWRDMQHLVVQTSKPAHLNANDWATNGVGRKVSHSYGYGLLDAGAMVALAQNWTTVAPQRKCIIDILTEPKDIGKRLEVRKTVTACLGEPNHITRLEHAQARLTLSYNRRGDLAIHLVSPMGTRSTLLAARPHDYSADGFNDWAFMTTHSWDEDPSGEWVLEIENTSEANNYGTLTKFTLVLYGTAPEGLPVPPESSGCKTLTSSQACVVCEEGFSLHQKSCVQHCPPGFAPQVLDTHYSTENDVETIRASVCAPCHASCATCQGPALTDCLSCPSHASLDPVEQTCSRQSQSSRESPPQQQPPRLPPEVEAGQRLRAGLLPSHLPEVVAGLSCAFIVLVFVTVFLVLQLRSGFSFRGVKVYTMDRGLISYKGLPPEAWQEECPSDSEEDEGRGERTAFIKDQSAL
Assay: furin cleavage Z-score vs untreated control; higher = more cleavage, active = 3.5 or more, inactive = 1 or less, 8 variable residues between constant flanks
Outline: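 Purified furin digested bead-held 8-mer peptide–cDNA fusions at 1:10 enzyme:substrate in 0.01 ml of 50 mM HEPES pH 7.5 with CaCl2 and NaCl for 7.5, 15 or 30 min. The cleavage Z-score compares sequencing counts of released DNA with furin-free reactions on a log scale, with lowess adjustment and median absolute deviation scaling.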

Sequence	furin cleavage Z-score (7.5 min)	furin cleavage Z-score (15 min)	furin cleavage Z-score (30 min)
B1	-0.548 (inactive)	0.743 (inactive)	-0.721 (inactive)
B2	1.48	0.251 (inactive)	0.48 (inactive)
B3	1.89	0.607 (inactive)	-0.194 (inactive)
B4	0.222 (inactive)	-0.204 (inactive)	-0.557 (inactive)
B5	4.33 (active)	7.74 (active)	7.6 (active)
B6	0.906 (inactive)	1.52	1.89
B7	-1.66 (inactive)	-0.65 (inactive)	-0.452 (inactive)
B8	0.578 (inactive)	-0.00394 (inactive)	0.293 (inactive)
B9	-0.961 (inactive)	-0.283 (inactive)	-0.371 (inactive)
B10	1.57	3.81 (active)	4.35 (active)
B11	2.63	5.18 (active)	6.07 (active)
B12	1.07	2.56	0.0466 (inactive)
B13	6.93 (active)	8.06 (active)	7.82 (active)
B14	3.01	5.06 (active)	5.46 (active)
B15	-1.25 (inactive)	-0.103 (inactive)	0.0874 (inactive)
B16	-0.0379 (inactive)	0.942 (inactive)	2.63
B17	0.232 (inactive)	1.85	2.09
B18	-0.888 (inactive)	-0.599 (inactive)	0.982 (inactive)
B19	2.09	0.0816 (inactive)	1.22
B20	0.79 (inactive)	0.145 (inactive)	0.957 (inactive)
B21	-1.52 (inactive)	0.477 (inactive)	-2.4 (inactive)
B22	-1.21 (inactive)	-0.661 (inactive)	-0.636 (inactive)

Sequence	furin cleavage Z-score (7.5 min)	furin cleavage Z-score (15 min)	furin cleavage Z-score (30 min)
B23	-0.428 (inactive)	-0.048 (inactive)	0.343 (inactive)
B24	0.799 (inactive)	1.15	0.99 (inactive)
B25	7.68 (active)	12 (active)	8.92 (active)
B26	0.0283 (inactive)	0.734 (inactive)	-1.33 (inactive)
B27	-0.273 (inactive)	-0.712 (inactive)	0.0379 (inactive)
B28	6.65 (active)	6.74 (active)	5.31 (active)
B29	5.68 (active)	6.29 (active)	6.29 (active)
B30	0.0348 (inactive)	-0.15 (inactive)	-1.63 (inactive)
B31	-0.685 (inactive)	-1.5 (inactive)	-0.222 (inactive)
B32	-1.5 (inactive)	-0.493 (inactive)	0.42 (inactive)
B33	0.144 (inactive)	0.828 (inactive)	0.312 (inactive)
B34	11.2 (active)	11.3 (active)	7.7 (active)
B35	8.68 (active)	10.7 (active)	8.57 (active)
B36	10.3 (active)	10.5 (active)	7.97 (active)
B37	0.397 (inactive)	0.763 (inactive)	0.409 (inactive)
B38	-0.191 (inactive)	0.171 (inactive)	0.0466 (inactive)
B39	-1.24 (inactive)	-1.13 (inactive)	-0.8 (inactive)
B40	-0.128 (inactive)	0.955 (inactive)	-0.479 (inactive)
B41	11.5 (active)	11.7 (active)	9.44 (active)
B42	12.2 (active)	10.7 (active)	8.91 (active)
B43	1.44	0.854 (inactive)	-0.61 (inactive)
